# PubChem BioAssay AID1159580 (chemical genetic matrix, 2015)
# Values joined by “and” are separate entries in the source; they are usually repeats but may differ in a detail not shown here. Identical values can stand only once. About 2,000 (36%) of roughly 5,500 compounds were called active. Another 18% or so got no clear call; they are omitted. Rule as the data show it: active = normalized growth mostly below about 0.91 (no sharp cut-off); inconclusive = no clear call, values can overlap the other calls; inactive = mostly above about 0.92. The list shows a part of the results.
# Test: chemical genetic growth profiling, strain panel (AID 1159580);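 also: tested at 20 µM; growth read once vehicle control cultures reached saturation at 30 °C; 1 = growth at the plate median or of vehicle wells; lower values mean less growth of the strain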
# Conditions: S. cerevisiae deletion strains, growth OD
compound,measurement,setting,value
CC(=O)Oc1cc(-c2coc3cc(OC(C)=O)c(OC(C)=O)c(OC(C)=O)c3c2=O)cc(OC(C)=O)c1OC(C)=O,normalized growth,"locus YAL013W, strain DEP1, stronger effect = lower value",0.67 (active)
same,normalized growth,"locus YAL021C, strain ccr4, stronger effect = lower value",0.81 (active)
same,normalized growth,"locus YAL026C, strain drs2, stronger effect = lower value",0.836 (active)
same,normalized growth,"locus YAL030W, strain snc1, stronger effect = lower value",0.969 (inactive)
same,normalized growth,"locus YBL061C, strain skt5, stronger effect = lower value",0.919 (active)
same,normalized growth,"locus YBR009C, strain hhf1, stronger effect = lower value",0.934 (inactive)
same,normalized growth,"locus YBR021W, strain FUR4, stronger effect = lower value",0.854 (inactive)
same,normalized growth,"locus YBR023C, strain chs3, stronger effect = lower value",0.841 (active)
same,normalized growth,"locus YBR171W, strain sec66, stronger effect = lower value",0.936 (inactive)
same,normalized growth,"locus YBR229C, strain ROT2, stronger effect = lower value",0.89 (active)
same,normalized growth,"locus YBR231C, strain swc5, stronger effect = lower value",0.772 (active)
same,normalized growth,"locus YBR279W, strain paf1, stronger effect = lower value",0.937 (inactive)
same,normalized growth,"locus YCL011C, strain gbp2, stronger effect = lower value",0.93 (inactive)
same,normalized growth,"locus YCL016C, strain dcc1, stronger effect = lower value",0.948 (inactive)
same,normalized growth,"locus YCL029C, strain bik1, stronger effect = lower value",0.674 (active)
same,normalized growth,"locus YCL069W, strain vba3, stronger effect = lower value",0.96 (inactive)
same,normalized growth,"locus YCR088W, strain abp1, stronger effect = lower value",0.977 (inactive)
same,normalized growth,"locus YDL005C, strain med2, stronger effect = lower value",0.985 (inactive)
same,normalized growth,"locus YDL035C, strain GPR1, stronger effect = lower value",0.83 (active)
same,normalized growth,"locus YDL040C, strain nat1, stronger effect = lower value",0.987 (inactive)
same,normalized growth,"locus YDL074C, strain BRE1, stronger effect = lower value",0.643 (active)
same,normalized growth,"locus YDL101C, strain DUN1, stronger effect = lower value",0.438 (active)
same,normalized growth,"locus YDL185W, strain tfp1, stronger effect = lower value",0.978 (inactive)
same,normalized growth,"locus YDL192W, strain arf1, stronger effect = lower value",0.899 (active)
same,normalized growth,"locus YDR001C, strain nth1, stronger effect = lower value",0.977 (inactive)
same,normalized growth,"locus YDR069C, strain doa4, stronger effect = lower value",0.752 (active)
same,normalized growth,"locus YDR101C, strain arx1, stronger effect = lower value",0.827 (active)
same,normalized growth,"locus YDR137W, strain rgp1, stronger effect = lower value",0.795 (active)
same,normalized growth,"locus YDR159W, strain sac3, stronger effect = lower value",0.863 (inactive)
same,normalized growth,"locus YDR162C, strain NBP2, stronger effect = lower value",0.717 (active)
same,normalized growth,"locus YDR195W, strain ref2",0.947 (inactive)
same,normalized growth,"locus YDR297W, strain sur2, stronger effect = lower value",0.914 (active)
same,normalized growth,"locus YDR318W, strain mcm21, stronger effect = lower value",0.967 (inactive)
same,normalized growth,"locus YDR334W, strain swr1, stronger effect = lower value",0.834 (active)
same,normalized growth,"locus YDR335W, strain msn5, stronger effect = lower value",0.851 (active)
same,normalized growth,"locus YDR388W, stronger effect = lower value",0.978 (inactive)
same,normalized growth,"locus YDR392W, strain spt3, stronger effect = lower value",0.938 (inactive)
same,normalized growth,"locus YDR502C, strain sam2, stronger effect = lower value",0.898 (active)
same,normalized growth,"locus YEL003W, strain gim4, stronger effect = lower value",0.877 (active)
same,normalized growth,"locus YEL037C, strain rad23, stronger effect = lower value",0.88 (active)
same,normalized growth,"locus YEL061C, strain CIN8 (second series), stronger effect = lower value",0.946 (inactive)
same,normalized growth,"locus YER015W, strain faa2, stronger effect = lower value",0.894 (active)
same,normalized growth,"locus YER016W, strain bim1, stronger effect = lower value",0.972 (inactive)
same,normalized growth,"locus YER110C, stronger effect = lower value",1.05 (inactive)
same,normalized growth,"locus YER111C, strain swi4, stronger effect = lower value",0.469 (active)
same,normalized growth,"locus YER155C, strain BEM2 (second series), stronger effect = lower value",0.906 (inactive)
same,normalized growth,"locus YER155C, strain BEM2, stronger effect = lower value",0.913 (active)
same,normalized growth,"locus YER167W, strain BCK2, stronger effect = lower value",0.949 (inactive)
same,normalized growth,"locus YFR010W, strain ubp6, stronger effect = lower value",0.881 (active)
same,normalized growth,"locus YGL078C, strain dbp3, stronger effect = lower value",1.01 (inactive)
same,normalized growth,"locus YGL086W, strain mad1, stronger effect = lower value",0.887 (active)
same,normalized growth,"locus YGL167C, strain pmr1, stronger effect = lower value",0.956 (inactive)
same,normalized growth,"locus YGL173C, strain kem1, stronger effect = lower value",0.85 (active)
same,normalized growth,"locus YGL227W, strain vid30, stronger effect = lower value",0.996 (inactive)
same,normalized growth,"locus YGL240W, strain doc1, stronger effect = lower value",0.975 (inactive)
same,normalized growth,"locus YGL248W, strain PDE1, stronger effect = lower value",0.845 (active)
same,normalized growth,"locus YGL253W, strain hxk2, stronger effect = lower value",0.862 (active)
same,normalized growth,"locus YGR135W, strain pre9, stronger effect = lower value",0.871 (active)
same,normalized growth,"locus YGR229C, strain SMI1, stronger effect = lower value",0.302 (active)
same,normalized growth,"locus YGR252W, strain gcn5, stronger effect = lower value",0.873 (inactive)
same,normalized growth,"locus YHR013C, strain ard1, stronger effect = lower value",0.877 (inactive)
same,normalized growth,"locus YHR027C, strain rpn1, stronger effect = lower value",0.885 (active)
same,normalized growth,"locus YHR030C, strain SLT2, stronger effect = lower value",1.05 (inactive)
same,normalized growth,"locus YHR079C, strain IRE1 (second series), stronger effect = lower value",0.794 (active)
same,normalized growth,"locus YHR079C, strain IRE1, stronger effect = lower value",1.07 (inactive)
same,normalized growth,"locus YHR094C, strain hxt1, stronger effect = lower value",1.03 (inactive)
same,normalized growth,"locus YHR129C, strain ARP1, stronger effect = lower value",0.844 (active)
same,normalized growth,"locus YHR142W, strain chs7, stronger effect = lower value",0.82 (active)
same,normalized growth,"locus YHR200W, strain rpn10, stronger effect = lower value",0.914 (active)
same,normalized growth,"locus YIL066C, strain RNR3, stronger effect = lower value",0.834 (active)
same,normalized growth,"locus YIL073C, strain SPO22, stronger effect = lower value",0.602 (active)
same,normalized growth,"locus YIL125W, strain kgd1, stronger effect = lower value",1.03 (inactive)
same,normalized growth,"locus YIR030C, strain dcg1, stronger effect = lower value",0.974 (inactive)
same,normalized growth,"locus YJL092W, strain hpr5, stronger effect = lower value",0.964 (inactive)
same,normalized growth,"locus YJL095W, strain BCK1 (second series), stronger effect = lower value",0.945 (inactive)
same,normalized growth,"locus YJL095W, strain BCK1, stronger effect = lower value",0.179 (active) and 1.03 (inactive)
same,normalized growth,"locus YJL115W, strain asf1, stronger effect = lower value",0.978 (inactive)
same,normalized growth,"locus YJL129C, strain trk1, stronger effect = lower value",0.942 (inactive)
same,normalized growth,"locus YJL134W, strain LCB3, stronger effect = lower value",0.936 (inactive)
same,normalized growth,"locus YJL154C, strain vps35, stronger effect = lower value",0.978 (inactive)
same,normalized growth,"locus YJL164C, strain tpk1, stronger effect = lower value",0.893 (active)
same,normalized growth,"locus YJL166W, strain qcr8, stronger effect = lower value",0.906 (inactive)
same,normalized growth,"locus YJL168C, strain set2, stronger effect = lower value",1.01 (inactive)
same,normalized growth,"locus YJL187C, strain SWE1 (second series), stronger effect = lower value",0.273 (active)
same,normalized growth,"locus YJL187C, strain SWE1, stronger effect = lower value",0.945 (inactive)
same,normalized growth,"locus YJR066W, strain TOR1, stronger effect = lower value",0.971 (inactive)
